Where “and” joins values, the source holds several entries; their conditions need not be identical. Equal entries are not always repeated. Inconclusive results are not listed. Entries that show only a call come without a potency. More than one record can exist for a structure, and the calls need not agree. Calls of active or inactive are those of the source. Calls come from the whole dose curve; as a rule, active = well fitted curve in the direction sought with a large enough effect in the repeat runs; inconclusive = weak or mixed curves; inactive = no such curve, though single readings can be large; an effect the other way counts as inactive or inconclusive.
assay: Human pregnane X receptor (PXR) small molecule agonists, qHTS cell viability counter screen (AID 1346977); details: PXR-Luc HepG2 viability, CellTiter-Fluor, 24 h; series mostly up to 92.4 µM; note: nearly all actives have a fitted effect of over 50% in size
In short: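 After a 5hr pre-incubation, PXR-Luc HepG2 cells received compounds plus positive control in DMSO and were kept 24hr at 37C. Cell viability was quantified by fluorescence from CellTiter-Fluor added for the final hour.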

Row | SMILES | Potency
1 | CN(C)C(=O)C(c1ccccc1)c1ccccc1 | inactive
2 | N#Cc1ccccn1 | inactive
3 | C=CC(=O)OCCCCCC(C)C | inactive
4 | O=P1(NCCCl)OCCCN1CCCl (stereo not given) | inactive
5 | Cc1cccc(C)c1N | inactive
6 | COS(=O)(=O)OC | inactive
7 | CCOc1ccc(N)cc1 | inactive
8 | CCCOC(=O)c1ccccc1C(=O)OCCC | inactive
9 | Nc1cc(Cl)cc(Cl)c1 | inactive
10 | CCCCC(CC)C(=O)Cl (stereo not given) | inactive
11 | CC(C)(C)C(=O)CCl | inactive
12 | O=C(O)CCCc1ccc(N(CCCl)CCCl)cc1 | inactive
13 | OCc1ccco1 | inactive
14 | COc1cc(-c2ccc(N)c(OC)c2)ccc1N | inactive
15 | Cc1ccc(N=C=O)cc1N=C=O | inactive
16 | ClC(Cl)c1ccccc1 | inactive
17 | N#CN=C(N)N | inactive
18 | Cl/C=C/Cl | inactive
19 | CC(C)c1cccc(C(C)C)c1O | inactive
20 | Cc1ccc(O)c(C)c1 | inactive
21 | CC(C)CCCCCCOC(=O)c1ccccc1C(=O)OCCCCCCC(C)C | inactive
22 | OCCCCO | inactive
23 | CNC(=O)O/N=C/C(C)(C)SC | inactive
24 | N#Cc1cccc(C#N)c1 | inactive
25 | FC(F)(F)c1ccc(Cl)cc1 | inactive
26 | CCOC(=O)CC(SP(=O)(OC)OC)C(=O)OCC (stereo not given) | inactive
27 | O=C(O)C(Br)Br | inactive
28 | CCOP(=S)(OCC)Oc1ccc([N+](=O)[O-])cc1 | inactive
29 | Cc1cccc(C)c1NC(=O)CN1CCCC1=O | inactive
30 | CN(C)C(=O)Cl | inactive

assay: Caspase-3/7 induction in HepG2 cells by small molecules, qHTS assay (AID 1346978); details: HepG2 caspase-3/7 activation, Caspase-Glo luminescence, 17 h; series mostly up to 92.4 µM; note: nearly all actives have a fitted effect of over 15% in size
In short: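 Wild-type HepG2 cells, 2,000/well, settled 5 hr at 37 C and 5% CO2, then compound-treated for 17 hr; caspase-3/7 activity read by luminescent Caspase-Glo 3/7 after 30 min at room temperature.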

Row | SMILES | outcome
31 | CN(C)C(=O)C(c1ccccc1)c1ccccc1 | inactive
32 | N#Cc1ccccn1 | inactive
33 | C=CC(=O)OCCCCCC(C)C | inactive
34 | O=P1(NCCCl)OCCCN1CCCl (stereo not given) | inactive
35 | Cc1cccc(C)c1N | inactive
36 | COS(=O)(=O)OC | inactive
37 | CCOc1ccc(N)cc1 | inactive
38 | CCCOC(=O)c1ccccc1C(=O)OCCC | inactive
39 | Nc1cc(Cl)cc(Cl)c1 | inactive
40 | CCCCC(CC)C(=O)Cl (stereo not given) | inactive
41 | CC(C)(C)C(=O)CCl | inactive
42 | O=C(O)CCCc1ccc(N(CCCl)CCCl)cc1 | inactive
43 | OCc1ccco1 | inactive
44 | COc1cc(-c2ccc(N)c(OC)c2)ccc1N | inactive
45 | Cc1ccc(N=C=O)cc1N=C=O | inactive
46 | ClC(Cl)c1ccccc1 | inactive
47 | N#CN=C(N)N | inactive
48 | Cl/C=C/Cl | inactive
49 | CC(C)c1cccc(C(C)C)c1O | inactive
50 | Cc1ccc(O)c(C)c1 | inactive
51 | CC(C)CCCCCCOC(=O)c1ccccc1C(=O)OCCCCCCC(C)C | inactive
52 | OCCCCO | inactive
53 | CNC(=O)O/N=C/C(C)(C)SC | inactive
54 | N#Cc1cccc(C#N)c1 | inactive
55 | FC(F)(F)c1ccc(Cl)cc1 | inactive
56 | CCOC(=O)CC(SP(=O)(OC)OC)C(=O)OCC (stereo not given) | inactive
57 | O=C(O)C(Br)Br | inactive
58 | CCOP(=S)(OCC)Oc1ccc([N+](=O)[O-])cc1 | inactive
59 | Cc1cccc(C)c1NC(=O)CN1CCCC1=O | inactive
60 | CN(C)C(=O)Cl | inactive

assay: Caspase-3/7 induction in CHO-K1 cells by small molecules, qHTS cell viability counter screen (AID 1346979); details: CellTiter-Fluor fluorescence, 17 h; series mostly up to 92.4 µM; note: nearly all actives have a fitted effect of over 35% in size; note: potency is the fitted concentration of half-maximal effect
In short: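 Multiplexed with Caspase-Glo 3/7 in CHO-K1 cells, this counter screen added CellTiter-Fluor after 16hr of compound exposure and recorded fluorescence 1hr later.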

Row | SMILES | Potency
61 | CN(C)C(=O)C(c1ccccc1)c1ccccc1 | inactive
62 | N#Cc1ccccn1 | inactive
63 | C=CC(=O)OCCCCCC(C)C | inactive
64 | O=P1(NCCCl)OCCCN1CCCl (stereo not given) | inactive
65 | Cc1cccc(C)c1N | inactive
66 | COS(=O)(=O)OC | inactive
67 | CCOc1ccc(N)cc1 | inactive
68 | CCCOC(=O)c1ccccc1C(=O)OCCC | inactive
69 | Nc1cc(Cl)cc(Cl)c1 | inactive
70 | CCCCC(CC)C(=O)Cl (stereo not given) | inactive
71 | CC(C)(C)C(=O)CCl | inactive
72 | O=C(O)CCCc1ccc(N(CCCl)CCCl)cc1 | 34.5 µM (active) and 21.7 µM (active) and 21.1 µM (active)
73 | OCc1ccco1 | inactive
74 | COc1cc(-c2ccc(N)c(OC)c2)ccc1N | inactive and 58.3 µM (active)
75 | Cc1ccc(N=C=O)cc1N=C=O | inactive
76 | ClC(Cl)c1ccccc1 | inactive
77 | N#CN=C(N)N | inactive
78 | Cl/C=C/Cl | inactive
79 | CC(C)c1cccc(C(C)C)c1O | inactive
80 | Cc1ccc(O)c(C)c1 | inactive
81 | CC(C)CCCCCCOC(=O)c1ccccc1C(=O)OCCCCCCC(C)C | inactive
82 | OCCCCO | inactive
83 | CNC(=O)O/N=C/C(C)(C)SC | inactive
84 | N#Cc1cccc(C#N)c1 | inactive
85 | FC(F)(F)c1ccc(Cl)cc1 | inactive
86 | CCOC(=O)CC(SP(=O)(OC)OC)C(=O)OCC (stereo not given) | inactive
87 | O=C(O)C(Br)Br | inactive
88 | CCOP(=S)(OCC)Oc1ccc([N+](=O)[O-])cc1 | inactive
89 | Cc1cccc(C)c1NC(=O)CN1CCCC1=O | inactive
90 | CN(C)C(=O)Cl | inactive

assay: Caspase-3/7 induction in CHO-K1 cells by small molecules, qHTS assay (AID 1346980); details: CHO-K1 caspase-3/7 induction, Caspase-Glo luminescence, 17 h; series mostly up to 92.4 µM; note: nearly all actives have a fitted effect of over 15% in size
In short: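 Wild-type CHO-K1 cells exposed to compounds for 17hr at 37 C, 5% CO2. Caspase-3/7 activity then measured by Caspase-Glo 3/7 luminescence after 30min at room temperature.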

Row | SMILES | outcome
91 | CN(C)C(=O)C(c1ccccc1)c1ccccc1 | inactive
92 | N#Cc1ccccn1 | inactive
93 | C=CC(=O)OCCCCCC(C)C | inactive
94 | O=P1(NCCCl)OCCCN1CCCl (stereo not given) | inactive
95 | Cc1cccc(C)c1N | inactive
96 | COS(=O)(=O)OC | inactive
97 | CCOc1ccc(N)cc1 | inactive
98 | CCCOC(=O)c1ccccc1C(=O)OCCC | inactive
99 | Nc1cc(Cl)cc(Cl)c1 | inactive
100 | CCCCC(CC)C(=O)Cl (stereo not given) | inactive
101 | CC(C)(C)C(=O)CCl | inactive
102 | O=C(O)CCCc1ccc(N(CCCl)CCCl)cc1 | inactive
103 | OCc1ccco1 | inactive
104 | COc1cc(-c2ccc(N)c(OC)c2)ccc1N | inactive
105 | Cc1ccc(N=C=O)cc1N=C=O | inactive
106 | ClC(Cl)c1ccccc1 | inactive
107 | N#CN=C(N)N | inactive
108 | Cl/C=C/Cl | inactive
109 | CC(C)c1cccc(C(C)C)c1O | inactive
110 | Cc1ccc(O)c(C)c1 | inactive
111 | CC(C)CCCCCCOC(=O)c1ccccc1C(=O)OCCCCCCC(C)C | inactive
112 | OCCCCO | inactive
113 | CNC(=O)O/N=C/C(C)(C)SC | inactive
114 | N#Cc1cccc(C#N)c1 | inactive
115 | FC(F)(F)c1ccc(Cl)cc1 | inactive
116 | CCOC(=O)CC(SP(=O)(OC)OC)C(=O)OCC (stereo not given) | inactive
117 | O=C(O)C(Br)Br | inactive
118 | CCOP(=S)(OCC)Oc1ccc([N+](=O)[O-])cc1 | inactive
119 | Cc1cccc(C)c1NC(=O)CN1CCCC1=O | inactive
120 | CN(C)C(=O)Cl | inactive

From PubChem BioAssay (Tox21)
